Measurements as given in the supplement of paper PMC10849652.
The full data set covers some 8,800 targets. This sample favours those with a hit. About 0.5% of all pairs of compound and target were hits.

What follows are targets tested with Cc1cn(-c2cc(NC(=O)c3ccc(C)c(Nc4nccc(-c5cccnc5)n4)c3)cc(C(F)(F)F)c2)cn1 [nilotinib] (assay: log2 fold change, soluble protein after heating vs DMSO (PISA); higher = thermal stabilisation; K562 lysate, 10 uM; active = over 0.2 and 3.5 SD of the protein, either way, in both replicates (recomputed)).
In short: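 Dounce homogenisation of K562 pellets in PBS pH 7.4 with 1 mM MgCl2 produced a crude extract, used at 1 mg/mL protein. Exposure to 10 μM compound lasted 30 min, and aliquots were then heated for 3 min across 48°C-58°C, pooled and brought to 0.5% NP-40 at 4°C. The supernatant after 21,000xg for 90 min was quantified by TMTpro 16plex LC-MS/MS with channel sums equalised. Duplicate values are given as log-two fold change in thermal stability relative to solvent controls.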

Sequence of UniProt P50570 (P50570 whole entry, looked up): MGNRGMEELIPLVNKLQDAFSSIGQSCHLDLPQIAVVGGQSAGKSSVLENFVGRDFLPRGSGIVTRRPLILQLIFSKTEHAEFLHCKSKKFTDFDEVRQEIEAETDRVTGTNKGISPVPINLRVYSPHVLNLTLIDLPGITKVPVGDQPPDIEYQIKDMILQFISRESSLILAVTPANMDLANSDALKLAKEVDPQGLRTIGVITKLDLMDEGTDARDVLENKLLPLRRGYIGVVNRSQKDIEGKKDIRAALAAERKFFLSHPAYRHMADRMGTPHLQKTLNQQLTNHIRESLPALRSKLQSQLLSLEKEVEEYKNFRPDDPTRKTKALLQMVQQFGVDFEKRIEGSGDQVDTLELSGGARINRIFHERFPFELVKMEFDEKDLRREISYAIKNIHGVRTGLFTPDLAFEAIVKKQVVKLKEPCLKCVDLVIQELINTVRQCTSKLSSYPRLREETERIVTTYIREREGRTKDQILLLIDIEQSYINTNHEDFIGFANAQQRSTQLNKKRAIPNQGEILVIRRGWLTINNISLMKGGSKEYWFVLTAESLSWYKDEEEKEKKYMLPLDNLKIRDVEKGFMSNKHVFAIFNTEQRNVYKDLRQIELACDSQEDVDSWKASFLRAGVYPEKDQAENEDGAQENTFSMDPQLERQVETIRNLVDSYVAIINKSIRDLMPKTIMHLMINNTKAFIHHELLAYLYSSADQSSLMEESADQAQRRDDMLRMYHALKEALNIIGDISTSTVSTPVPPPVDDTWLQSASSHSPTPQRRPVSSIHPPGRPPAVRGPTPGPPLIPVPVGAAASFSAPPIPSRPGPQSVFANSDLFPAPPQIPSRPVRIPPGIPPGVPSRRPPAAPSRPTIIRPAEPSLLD
Sequence of UniProt O60762 (O60762 whole entry, looked up): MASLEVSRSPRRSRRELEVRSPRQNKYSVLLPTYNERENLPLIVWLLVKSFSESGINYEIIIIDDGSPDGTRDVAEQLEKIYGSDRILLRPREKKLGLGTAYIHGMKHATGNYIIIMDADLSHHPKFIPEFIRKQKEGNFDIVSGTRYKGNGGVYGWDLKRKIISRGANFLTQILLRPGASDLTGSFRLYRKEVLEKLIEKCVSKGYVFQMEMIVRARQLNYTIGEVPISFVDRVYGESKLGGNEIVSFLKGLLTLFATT
Sequence of UniProt Q9H9E3 (Q9H9E3 whole entry, looked up): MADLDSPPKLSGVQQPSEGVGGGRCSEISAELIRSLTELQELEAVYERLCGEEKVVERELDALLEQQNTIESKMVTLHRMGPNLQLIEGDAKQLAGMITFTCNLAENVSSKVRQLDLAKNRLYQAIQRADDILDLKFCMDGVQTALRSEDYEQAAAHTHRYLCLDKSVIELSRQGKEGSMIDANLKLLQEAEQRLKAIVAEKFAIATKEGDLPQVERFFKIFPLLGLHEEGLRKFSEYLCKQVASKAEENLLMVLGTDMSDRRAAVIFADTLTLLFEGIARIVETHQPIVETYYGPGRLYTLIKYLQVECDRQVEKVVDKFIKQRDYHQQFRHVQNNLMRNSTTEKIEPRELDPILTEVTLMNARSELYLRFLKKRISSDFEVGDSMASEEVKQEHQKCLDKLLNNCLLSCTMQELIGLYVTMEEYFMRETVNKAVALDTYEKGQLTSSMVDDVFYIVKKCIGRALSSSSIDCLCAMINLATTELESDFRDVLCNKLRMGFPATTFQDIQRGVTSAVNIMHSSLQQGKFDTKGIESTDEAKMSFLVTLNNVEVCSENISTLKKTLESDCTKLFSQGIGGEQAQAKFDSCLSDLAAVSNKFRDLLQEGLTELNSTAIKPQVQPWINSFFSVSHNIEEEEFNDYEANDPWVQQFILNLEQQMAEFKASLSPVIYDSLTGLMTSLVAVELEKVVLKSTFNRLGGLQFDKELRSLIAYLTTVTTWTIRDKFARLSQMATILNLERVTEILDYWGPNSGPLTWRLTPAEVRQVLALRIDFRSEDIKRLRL
Sequence of UniProt P29373 (P29373 whole entry, looked up): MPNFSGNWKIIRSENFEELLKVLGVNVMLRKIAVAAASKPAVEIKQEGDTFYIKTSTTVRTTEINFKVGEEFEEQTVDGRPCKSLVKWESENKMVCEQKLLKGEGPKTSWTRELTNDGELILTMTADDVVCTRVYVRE
Sequence of UniProt Q9NSV4 (Q9NSV4 whole entry, looked up): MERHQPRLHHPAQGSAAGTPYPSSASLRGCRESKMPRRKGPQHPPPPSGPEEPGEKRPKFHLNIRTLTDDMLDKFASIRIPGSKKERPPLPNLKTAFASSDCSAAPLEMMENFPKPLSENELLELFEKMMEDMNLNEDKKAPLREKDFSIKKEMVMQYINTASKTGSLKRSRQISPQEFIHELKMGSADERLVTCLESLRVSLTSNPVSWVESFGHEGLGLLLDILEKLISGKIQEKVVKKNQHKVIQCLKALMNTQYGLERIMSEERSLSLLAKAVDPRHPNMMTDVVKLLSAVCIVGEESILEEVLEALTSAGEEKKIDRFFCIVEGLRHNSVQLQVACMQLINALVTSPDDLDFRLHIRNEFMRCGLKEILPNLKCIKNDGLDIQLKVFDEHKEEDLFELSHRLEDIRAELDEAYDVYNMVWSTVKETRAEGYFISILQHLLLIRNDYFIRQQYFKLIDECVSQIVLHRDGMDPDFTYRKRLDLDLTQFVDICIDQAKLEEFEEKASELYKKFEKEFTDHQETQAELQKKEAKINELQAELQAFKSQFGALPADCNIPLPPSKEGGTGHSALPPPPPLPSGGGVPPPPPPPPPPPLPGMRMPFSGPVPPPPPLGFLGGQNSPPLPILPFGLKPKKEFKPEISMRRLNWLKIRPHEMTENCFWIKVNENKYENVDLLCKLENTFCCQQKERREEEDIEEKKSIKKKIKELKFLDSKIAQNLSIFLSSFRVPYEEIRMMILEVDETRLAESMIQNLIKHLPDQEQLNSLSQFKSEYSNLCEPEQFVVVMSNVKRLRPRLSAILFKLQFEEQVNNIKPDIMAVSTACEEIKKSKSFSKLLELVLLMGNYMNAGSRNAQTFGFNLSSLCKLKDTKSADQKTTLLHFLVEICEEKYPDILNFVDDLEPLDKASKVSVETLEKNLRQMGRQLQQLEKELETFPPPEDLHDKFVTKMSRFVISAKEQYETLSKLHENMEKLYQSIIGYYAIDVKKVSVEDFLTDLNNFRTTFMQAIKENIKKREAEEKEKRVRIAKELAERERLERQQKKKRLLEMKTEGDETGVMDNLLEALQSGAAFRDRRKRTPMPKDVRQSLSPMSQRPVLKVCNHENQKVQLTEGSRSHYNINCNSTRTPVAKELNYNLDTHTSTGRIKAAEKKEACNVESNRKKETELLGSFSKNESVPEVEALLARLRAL
Sequence of UniProt O75153 (O75153 whole entry, looked up): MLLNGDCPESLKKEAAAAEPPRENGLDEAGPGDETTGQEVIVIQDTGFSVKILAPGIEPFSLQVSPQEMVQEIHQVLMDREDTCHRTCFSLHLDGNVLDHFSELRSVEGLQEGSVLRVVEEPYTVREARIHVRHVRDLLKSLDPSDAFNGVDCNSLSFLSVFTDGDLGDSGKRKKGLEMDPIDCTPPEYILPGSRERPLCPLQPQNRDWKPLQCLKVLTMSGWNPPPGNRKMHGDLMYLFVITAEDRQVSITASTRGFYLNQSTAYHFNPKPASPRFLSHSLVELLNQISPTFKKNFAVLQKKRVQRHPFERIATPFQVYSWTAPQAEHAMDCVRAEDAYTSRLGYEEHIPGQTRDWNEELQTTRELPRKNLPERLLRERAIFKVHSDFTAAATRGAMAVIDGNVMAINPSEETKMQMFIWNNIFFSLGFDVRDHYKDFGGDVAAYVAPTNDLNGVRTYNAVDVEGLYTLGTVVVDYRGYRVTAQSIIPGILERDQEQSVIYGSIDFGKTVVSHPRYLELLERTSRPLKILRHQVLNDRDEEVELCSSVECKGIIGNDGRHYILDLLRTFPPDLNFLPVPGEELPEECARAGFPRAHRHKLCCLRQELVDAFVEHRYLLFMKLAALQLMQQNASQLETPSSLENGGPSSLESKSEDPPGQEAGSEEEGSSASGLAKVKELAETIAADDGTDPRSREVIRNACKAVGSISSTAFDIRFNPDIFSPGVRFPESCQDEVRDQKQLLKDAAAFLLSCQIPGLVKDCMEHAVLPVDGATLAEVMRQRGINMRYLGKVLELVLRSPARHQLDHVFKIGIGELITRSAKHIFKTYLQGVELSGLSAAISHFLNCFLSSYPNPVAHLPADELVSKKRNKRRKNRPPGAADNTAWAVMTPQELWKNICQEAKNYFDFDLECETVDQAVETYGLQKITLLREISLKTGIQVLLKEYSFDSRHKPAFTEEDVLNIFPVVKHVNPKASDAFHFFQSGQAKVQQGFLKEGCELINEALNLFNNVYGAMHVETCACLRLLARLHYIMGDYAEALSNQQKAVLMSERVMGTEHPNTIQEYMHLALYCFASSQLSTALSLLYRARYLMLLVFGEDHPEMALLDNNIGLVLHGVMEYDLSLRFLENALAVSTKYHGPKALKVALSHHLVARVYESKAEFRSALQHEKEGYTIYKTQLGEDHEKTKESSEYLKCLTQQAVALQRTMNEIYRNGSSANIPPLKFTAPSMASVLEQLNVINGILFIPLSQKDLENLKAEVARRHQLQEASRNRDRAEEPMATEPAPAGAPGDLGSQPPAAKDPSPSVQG
Sequence of UniProt Q8TB03 (Q8TB03 whole entry, looked up): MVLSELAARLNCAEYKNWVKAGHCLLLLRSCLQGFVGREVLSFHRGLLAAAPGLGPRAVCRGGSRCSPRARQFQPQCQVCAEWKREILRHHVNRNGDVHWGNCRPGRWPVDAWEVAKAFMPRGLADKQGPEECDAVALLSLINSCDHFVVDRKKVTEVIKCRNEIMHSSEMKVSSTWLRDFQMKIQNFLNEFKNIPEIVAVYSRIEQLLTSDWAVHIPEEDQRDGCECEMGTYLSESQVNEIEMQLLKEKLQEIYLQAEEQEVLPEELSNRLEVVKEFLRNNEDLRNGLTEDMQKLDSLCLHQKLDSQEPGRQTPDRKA
Sequence of UniProt Q9P003 (Q9P003 whole entry, looked up): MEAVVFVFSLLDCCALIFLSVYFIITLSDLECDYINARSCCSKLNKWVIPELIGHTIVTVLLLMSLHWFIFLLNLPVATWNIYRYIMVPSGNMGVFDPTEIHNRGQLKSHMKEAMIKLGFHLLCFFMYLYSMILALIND

log2 fold change, inactive:
COTL1 (UniProt Q14019) 0.021
DHCR7 (UniProt Q9UBM7) -0.013
DIAPH3 (UniProt Q9NSV4) -0.019
DMAC2L (UniProt Q99766) -0.021
COQ8A (UniProt Q8NI60) 0.091
CLIP1 isoform 1 (UniProt P30622) -0.01
CORO7 isoform 3 (UniProt P57737) -0.006
CLASP2 isoform 3 (UniProt O75122) 0.013
COG5 isoform 2 (UniProt Q9UP83) -0.023
DOCK7 (UniProt Q96N67) 0.005
CLUH (UniProt O75153) 0.009
CRABP2 (UniProt P29373) -0.063
CUEDC2 (UniProt Q9H467) -0.038
CNOT6L (UniProt Q96LI5) -0.026
COG4 (UniProt Q9H9E3) -0.038
CLPTM1L (UniProt Q96KA5) 0.037
DPH5 isoform 5 (UniProt Q9H2P9) -0.01
CXXC1 isoform 2 (UniProt Q9P0U4) 0.032
COG6 (UniProt Q9Y2V7) 0.004
DENND4A isoform 2 (UniProt Q7Z401) -0.02
CMBL (UniProt Q96DG6) -0.029
DNM2 isoform 4 (UniProt P50570) 0.078
DMXL1 (UniProt Q9Y485) 0.03
DNM2 (UniProt P50570) 0
COG3 (UniProt Q96JB2) -0.02
DPM1 (UniProt O60762) 0.013
CSPP1 (UniProt Q1MSJ5) -0.105
CNIH4 (UniProt Q9P003) 0.074
CSTF2 (UniProt P33240) 0.031
CXorf38 (UniProt Q8TB03) 0.029
DHRS11 (UniProt Q6UWP2) 0.058
CHEK1 (UniProt O14757) -0.011
COG2 (UniProt Q14746) 0.024
CLIC2 (UniProt O15247) 0.029
